Rab9 promoter act – activators of Rab9 promoter; Potency, µM (titrated, usually from 9.22 µM), usual class: activators; hit rate 2.8% among 320,000; Huh7 Rab9 promoter-luciferase reporter, luminescence, 24 h; AID 485297; also: nearly all actives have a fitted effect of over 60% in size
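Luminescence read-out: Huh7 cells stably expressing Rab9-luciferase, treated 24 h with compound at 37 °C, then lysed with luciferase reagent for 10 min at ambient before reading.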
ELG1 DNA repair – blocks ELG1-dependent DNA repair in HEK293T cells | hit rate 2.3% among 330,000 | HEK293T ELG1-luciferase reporter, luminescence, 16 h; DNA damage induced by 5-fluorouridine | Potency, µM (doses to about 46.1 µM), most hits filed as inhibitors; also: nearly all actives have a fitted effect of over 55% in size
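Overnight (16 hr) co-exposure of 2,000 cells/well to 5-fluorouridine and compound at 37 °C preceded detection. Luciferase was quantified via ONE-Glo luminescence; loss of signal denotes inhibition.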
SMN2 splice up – SMN2 splice variant enhancement | HEK293 SMN2-luciferase splicing reporter, luminescence, 30-36 h | Potency, µM (top dose mostly 46.1 µM), usual class: activators | hit rate 2.8% among 210,000 | AID 1458; also: nearly all actives have a fitted effect of over 55% in size
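HEK293 cells carry an SMN2 minigene-luciferase reporter in which exon 7 inclusion puts luciferase in frame. Cells were seeded at 2000 cells/well, attached for 10-12 hours, then exposed to compounds for 30-36 hours at 37C before ONE-Glo luminescence.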
ELG1 genotox – induces genotoxicity in HEK293T cells with luciferase-tagged ELG1 | hit rate 1.3% among 330,000 | HEK293T ELG1-luciferase reporter, luminescence, 16 h | AID 504466 | Potency, µM (top dose mostly 46 µM), usual class: activators; also: nearly all actives have a fitted effect of over 60% in size
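Step 1: seed 2,000 HEK293T ELG1-luciferase cells per well. Step 2: add compound or DMSO, incubate 16 hr at 37 °C. Step 3: ONE-Glo, 30 min at room temperature, read luminescence.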
NPC1 prom act – NPC1 promoter activation; Huh7 NPC1 promoter luciferase reporter, 24 h; Potency, µM (series often up to 9.22 µM), usual class: activators; hit rate 2.4% among 320,000; AID 485313; also: nearly all actives have a fitted effect of over 60% in size
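Compounds in DMSO were transferred onto Huh7 NPC1-luciferase reporter cells pre-incubated 2 h; after 24 h at 37 °C, Amplite reagent was dispensed and luminescence recorded 10 min later.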
FLuc modulator – inhibits or activates purified firefly luciferase, miR-21 counter-screen | P08659 | purified FLuc, Km substrates, luminescence inhibition | Potency, µM (highest dose often 57.5 µM), usual class: inhibitors | hit rate 6.9% among 360,000; also: nearly all actives have a fitted effect of over 55% in size
Target sequence (P08659 whole entry, looked up): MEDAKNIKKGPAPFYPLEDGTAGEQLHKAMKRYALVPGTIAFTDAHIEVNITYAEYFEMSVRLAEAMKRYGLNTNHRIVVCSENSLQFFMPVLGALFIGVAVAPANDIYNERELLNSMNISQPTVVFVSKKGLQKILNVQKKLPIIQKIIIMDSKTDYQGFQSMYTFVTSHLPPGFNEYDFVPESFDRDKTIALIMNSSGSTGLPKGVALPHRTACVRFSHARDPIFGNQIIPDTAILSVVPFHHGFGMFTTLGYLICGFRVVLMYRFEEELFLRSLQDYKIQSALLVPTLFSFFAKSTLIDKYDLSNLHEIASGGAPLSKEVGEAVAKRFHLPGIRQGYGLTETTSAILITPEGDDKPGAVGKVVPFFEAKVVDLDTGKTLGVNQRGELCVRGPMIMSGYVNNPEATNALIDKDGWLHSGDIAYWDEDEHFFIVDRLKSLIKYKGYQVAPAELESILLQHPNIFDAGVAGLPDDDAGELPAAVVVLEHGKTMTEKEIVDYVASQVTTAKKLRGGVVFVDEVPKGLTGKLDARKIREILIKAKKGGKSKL
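Purified P. pyralis luciferase, 10 nM final, with Km-level 10 uM D-luciferin and 10 uM ATP in 50 mM Tris acetate pH 7.5, 10 mM Mg acetate, 0.01% Tween-20, 0.05% BSA; 6-point qHTS titration about 60 µM downward; luminescence read.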
A number is an active result; - = inactive; ? = inconclusive; . = no result shown. A selection: hits, their analogues and other compounds. The true share with any hit is near 9.3%. Calls follow the shape of the dose curve; as a rule, active = well fitted curve in the direction sought with a large enough effect; inconclusive = small, poorly fitted or top-dose-only effect, or another doubt; inactive = no such curve, though single readings can be large; an effect the other way counts as inactive or inconclusive.

SMILES	Rab9 promoter act	ELG1 DNA repair	SMN2 splice up	ELG1 genotox	NPC1 prom act	FLuc modulator
COC(=O)c1ccc(/C=N/NC(=O)c2cccc(F)c2)cc1	3.2µM	?	14µM	?	2µM	-
O=C(COc1ccccc1Cl)Nc1cc(NC(=O)COc2ccccc2Cl)cc(C(=O)O)c1	4µM	?	.	?	?	?
CCOC(=O)Cc1csc(NC(=O)CSC2=NCCS2)n1	-	-	.	-	-	-
O=C1C[C@H]2CCCCC(=O)N3CC[C@@H](C1)[C@@H]23	.	-	.	-	.	.
Cc1c(O)c2ccccc2oc1=O	-	-	.	-	-	-
Cc1ccc(NC(=O)CSCC(=O)NCc2ccco2)cc1	-	-	.	-	-	-
Cc1cccc(NC(=O)Cn2c(=O)n(Cc3ccc4c(c3)OCO4)c(=O)c3oc4ccccc4c32)c1C	.	.	.	.	.	-
COc1ccc(-c2ccc(C)cc2)cc1[C@H]1[C@@H]2C=CCC[C@@]2(C)C(=O)N1Cc1ccccc1	-	-	.	-	-	?
CC1Oc2ccccc2C=C1/C=N/Nc1ccc(C(=O)O)cc1 (centres undefined)	?	?	.	1.2µM	?	0.54µM
Cc1cccc(NC(=O)c2cnc3sccn3c2=O)c1C	1.12µM	?	5.62µM	4.11µM	?	2.69µM
COc1ccc(-c2csc(N(C)C(=O)c3ccco3)n2)cc1	3.98µM	?	.	?	?	10.7µM
c1cc2c(cc1Nc1nc(-c3ccc4c(c3)OCO4)cs1)OCCO2	2.8µM	?	4µM	?	3.2µM	4.3µM
COc1cccc(C(=O)NC2=NCCS2)c1OC	?	?	?	?	-	?
O=C(Nc1ccc2c(c1)CCC2)Nc1ccccc1F	0.63µM	?	.	0.41µM	0.45µM	0.67µM
CCOC(=O)N1CCN(c2ncnc3c2cnn3-c2ccc(Cl)cc2)CC1	-	?	-	-	-	-
COc1ccc(C(=O)Nc2ccc(C(F)(F)F)n(C)c2=O)cc1	2.2µM	?	14µM	?	2.8µM	?
COC(=O)C1CCN(C(=O)c2cc3ccccc3oc2=O)CC1	?	?	-	?	?	?
CCOc1ccc(CN(C)CC(=O)Nc2ccccc2C(=O)NC2CC2)cc1	-	14.6µM	.	-	-	-
O=C(CSc1nc(NS(=O)(=O)c2ccccc2)cc(=O)[nH]1)Nc1ccc(Cl)cc1	-	-	.	-	-	-
CN(C)c1ccc(/C=N\NC(=O)c2csnn2)cc1	0.63µM	?	16µM	?	0.89µM	3.8µM
Cc1cccc(C(=O)O[C@H]2[C@H](C)NS(=O)(=O)[C@H]3CC4C=C[C@]23O4)c1	.	?	.	-	.	.
CCn1c(SCC(=O)NCc2ccco2)nnc1C1CCCC1	-	-	.	-	-	-
COc1cc(-c2cc(N)n(S(=O)(=O)c3ccc(F)cc3)n2)cc(OC)c1OC	-	-	-	-	-	-
O=C(c1cc(-c2ccncc2)nc2ccc(Br)cc12)N1CCN(c2ccccn2)CC1	.	.	-	.	.	17µM
COc1cccc(N(C(=O)c2snc(C(N)=O)c2N)C(C(=O)NCc2ccccc2)c2ccc(O)cc2)c1 (centres undefined)	-	?	.	-	-	-
SMILES	Rab9 promoter act	ELG1 DNA repair	SMN2 splice up	ELG1 genotox	NPC1 prom act	FLuc modulator
c1ccc2c(-c3ccncc3)c[nH]c2c1	-	21µM	-	-	-	-
Cc1ccc(Cl)cc1NC(=O)c1cc(-c2ccc3c(c2)OCCO3)on1	.	.	.	.	.	1.3µM
COc1ccc(-c2noc(Cc3ccccc3OC)n2)cc1	-	?	-	?	-	?
CCOc1cccc(/C=N/NC(=S)Nc2ccccc2[N+](=O)[O-])c1O	-	?	-	0.37µM	-	?
Cn1sc(NC(=O)c2ccccc2Cl)nc1=O	-	-	?	-	-	19µM
COC(=O)c1ccccc1NC(=O)N1CCc2c(sc3c2CCCC3)C1c1ccc(F)cc1 (centres undefined)	.	.	.	.	.	-
Cc1c(C(=O)OCCN2CCCCC2)oc2ccccc12	-	-	-	-	-	19µM
Cc1ccc(CSc2nncn2-c2ccccn2)cc1	-	-	-	-	-	-
